From PubChem BioAssay
A selection: hits, their analogues and other compounds. The true share with any hit is near 21%.
Cycloheximide cs: Cycloheximide Counterscreen for Small Molecule Inhibitors of Shiga Toxin. AID 2314, 2010. max response, %. cell reporter, cycloheximide protein synthesis inhibition counterscreen. actives 12% (n = 300,000); in the data active = max response mostly above about 13%, no sharp cut-off; inactive = mostly below about 14%; also: read at 38.3 µM for the half of the compounds with a filed dose; 0% is about no effect
NS1 function inh: qHTS Assay for Inhibitors of Influenza NS1 Protein Function. Potency, µM (highest dose often 46.1 µM), without a hit: at the top dose activity, positive = more growth. actives 0.4% (n = 270,000). AID 2326, 2010; calls by dose curve; also: potency is read from the fitted curve at half-maximal effect; actives are rising curves; nearly all actives have a fitted effect of over 50% in size
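Growth recovery, yeast-based: influenza A NS1 expressed in S. cerevisiae causes slow growth, and suppressors are detected by OD600. The parent strain without NS1 is used as positive control.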
Pf growth 96h: Primary qHTS for delayed death inhibitors of the malarial parasite plastid, 96 hour incubation; P. falciparum luciferase reporter growth, 96 h; Potency, µM (highest dose often 28.7 µM), for the others: at the highest dose activity change, negative = inhibition, actives largely listed as inhibitors; actives 6.9% (n = 320,000); AID 504834, 2011; also: potency is read from the fitted curve at half-maximal effect; % is scaled to controls: 0 for no effect and ±100 for the full control effect
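Infected RBCs, 2% Hct / 0.05% parasitemia final; luciferase-reporter P. falciparum; cpd 96 h, 37 C, 5% CO2; luciferase detection reagent; luminescence.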
Shiga inhibitor: A qHTS for Small Molecule Inhibitors of Shiga Toxin; Vero cells, Shiga toxin protein synthesis inhibition reporter; inhibition, % at 38.7 µM; actives 9.2% (n = 290,000); AID 2315, 2010; in the data active = inhibition mostly above about 28%, no sharp cut-off; inactive = mostly below about 43%; also: 0% is about no effect
Pf growth 48h: Primary qHTS for delayed death inhibitors of the malarial parasite plastid, 48 hour incubation | actives 5.9% (n = 310,000) | Potency, µM (highest dose often 28.7 µM), without a hit: top-dose activity change, negative = inhibition, most hits filed as inhibitors | AID 504832, 2011 | P. falciparum luciferase growth in erythrocytes, 48 h; also: potency is read from the fitted curve at half-maximal effect; % is scaled to controls: 0 for no effect and ±100 for the full control effect
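Luciferase-expressing P. falciparum in infected erythrocytes (2% hematocrit, 0.1% parasitemia final) in RPMI 1640/0.5% Albumax were exposed to compound for 48 hours at 37 C, 5% CO2; growth read as luminescence.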
An asterisk follows results filed as active. Unless noted, calls follow the shape of the dose curve; as a rule, active = well fitted inhibition curve with a large enough effect; inconclusive = small, poorly fitted or top-dose-only effect, or another doubt; inactive = no such curve, though single readings can be large or run the other way.

Screening CCN(CC)C(=O)c1cc(-c2ccccc2OC)on1 returned Cycloheximide cs 37.4*, NS1 function inh -1.3%, Pf growth 96h -35.9%, Shiga inhibitor 53.8* and Pf growth 48h 76.1%.
Screening COc1ccccc1CNc1ncnc2c1cnn2-c1ccccc1 returned Cycloheximide cs 30.7*, NS1 function inh -42.7%, Pf growth 96h -10.2%, Shiga inhibitor 43.0* and Pf growth 48h 6.7%.
`Cc1ccc2oc(-c3cccc(NC(=O)C4CCCO4)c3)nc2c1` (stereo not drawn) gave Cycloheximide cs 41.4*, NS1 function inh -46.2%, Pf growth 96h 10.4µM*, Shiga inhibitor 75.8* and Pf growth 48h 225.2%.
Cc1cccc(NC(=O)c2ccc(-n3cccn3)c([N+](=O)[O-])c2)c1 was read as Cycloheximide cs 31.6*, NS1 function inh 1.6%, Pf growth 96h inconclusive, Shiga inhibitor 49.2 and Pf growth 48h 2.5%.
`CCOc1cc(N2CCOCC2)c(OCC)cc1NC(=O)c1ccc(F)c(S(=O)(=O)N2CCOCC2)c1` gave Pf growth 96h 19.7% and Pf growth 48h 1.3%.
Cc1nn(C)c(C)c1C1Nc2ccccc2C(=O)N1O (stereo not drawn) was read as Cycloheximide cs 16.1*, NS1 function inh -6.5%, Pf growth 96h 31.5%, Shiga inhibitor 42.2 and Pf growth 48h 28.2%.
`Cc1csc(NC(=O)c2ccc[nH]c2=O)n1` gave Cycloheximide cs 35.6*, NS1 function inh 12.0%, Pf growth 96h 190.1% and Pf growth 48h 112.1%.
For CCCc1nc2c(C)cc(C)cc2c(N)c1CC the results were Cycloheximide cs 1.7, NS1 function inh -6.5%, Pf growth 96h 10.4µM*, Shiga inhibitor -13.0 and Pf growth 48h 9.28µM*.
Screening CCN(CC)S(=O)(=O)c1ccc(Cl)c(C(=O)NC)c1 returned Cycloheximide cs -2.2, NS1 function inh 2.0%, Pf growth 96h -15.2%, Shiga inhibitor -10.4 and Pf growth 48h 15.8%.
For Cc1csc(NC(=O)c2cc(-c3ccncc3)nc3ccccc23)n1 the results were Cycloheximide cs 1.8, Pf growth 96h -22.9%, Shiga inhibitor -3.6 and Pf growth 48h -37.4%.
O=C(NNC(=S)Nc1ccccc1)c1ccc2ncccc2c1 was read as Cycloheximide cs 37.4*, Pf growth 96h 340.3%, Shiga inhibitor 56.3* and Pf growth 48h 267.1%.
For CN(C)c1ccc(-c2nnc(-c3ccc(S(=O)(=O)C(F)F)cc3)o2)cc1 the results were Cycloheximide cs 6.7, NS1 function inh -7.8%, Pf growth 96h inconclusive, Shiga inhibitor 4.4 and Pf growth 48h -0.3%.
Screening O=C(Nc1ccccn1)c1ccc(C(=O)Nc2ccccn2)cc1 returned Cycloheximide cs 1.0, NS1 function inh -1.7%, Pf growth 96h -6.3%, Shiga inhibitor 11.0 and Pf growth 48h 12.2%.
Screening C/C(N)=C(/C#N)C(=O)CSc1cc(C)c2cc(C)cc(C)c2n1 returned Cycloheximide cs -1.6, NS1 function inh -0.3%, Pf growth 96h 10.1%, Shiga inhibitor 26.7 and Pf growth 48h -10.1%.
Cc1cc(NCC2CCCCC2)nc2ccccc12 was read as Cycloheximide cs 37.8*, NS1 function inh -17.4%, Pf growth 96h inconclusive, Shiga inhibitor 50.7* and Pf growth 48h 3.29µM*.
For COc1ccc(CN2C(=NC(=O)C3CCCCC3)SC3CS(=O)(=O)CC32)cc1 (stereo not drawn) the results were Cycloheximide cs -5.2, NS1 function inh -5.4%, Pf growth 96h 14.7µM*, Shiga inhibitor -6.7 and Pf growth 48h inconclusive.
`Cc1c(C#N)c2ccccc2n1CC(=O)O` gave Cycloheximide cs 8.1, NS1 function inh 10.1%, Pf growth 96h -28.8%, Shiga inhibitor 6.4 and Pf growth 48h 4.9%.
